# Reference: PubChem BioAssay (NCATS)
# Results filed as inconclusive are left out. Active and inactive are the calls of the source. Calls follow the shape of the dose curve; as a rule, active = well fitted cell-killing curve with a large enough effect; inconclusive = small, poorly fitted or top-dose-only effect, or effect the other way; inactive = no such curve, though single readings can be large or run the other way.
# Test: Quantitative High-Throughput drug screen in 47 multiple myeloma cell lines against the NCATS MIPE library collection: KMS12BM_JCRB cell viability assay (AID 1918971); also: nearly all actives have a fitted effect of over 35% in size
# Details: KMS12BM myeloma viability, CellTiter-Glo ATP, 48 h; series mostly up to 45.8 µM
# From the text: PI: Beverly A. Mock Ph.D.
# Laboratory of Cancer Biology and Genetics,
# Center for Cancer Research, National Cancer Institute,
# National Institute of Health, Bethesda, Maryland
# Drug resistance and disease progression are common in multiple myeloma (MM) patients, underscoring the need for new therapeutic combinations. […] We hypothesized that effective combinations would reduce MYC expression and enhance p16 activity. […] These preclinical data identify potentially useful drug combinations for evaluation in drug-resistant MM and reveal potential mechanisms of combined drug sensitivity.
# Described herein is the primary MIPE qHTS used to cherrypick compounds. Validated compounds were then further tested for potential synergistic activiy.
# [1] Peat TJ, Gaikwad SM, Dubois W, Gyabaah-Kessie N, Zhang S, Gorjifard S, Phyo Z, Andres M, Hughitt VK, Simpson RM, Miller MA, Girvin AT, Taylor A, Williams D, D'Antonio N, Zhang Y, Rajagopalan A, Flietner E, Wilson K, Zhang X, Shinn P, Klumpp-Thomas C, McKnight C, Itkin Z, Chen L, Kazandijian D, Zhang J, Michalowski AM, Simmons JK, Keats J, Thomas CJ, Mock BA. Drug combinations identified by high-throughput screening promote cell cycle transition and upregulate Smad pathways in myeloma. Cancer Lett. 2023 Aug 1;568:216284. doi: 10.1016/j.canlet.2023.216284. Epub 2023 Jun 24. PMID: 37356470; PMCID: PMC10408729.
# SEQUENCE No. (e.g., 1, 2, 3, etc.); […] (e.g., Cells, Incubation, Reagent, etc.); VALUE and DESCRIPTION.
# 1; Cells; 5 uL; white, solid bottom 1536-well Greiner assay plate.
# 2; Compounds; 23 nL; Kalypsis pin tool (Wako USA) equipped with a 1536-well pin head to transfer to the assay plates.
# 3; Incubation; 48 hours; 37C incubation.
# 4; Reagent;5uL; CellTiter Glo (Promega).
# 5; Detector; 425V; Luminescence; Viewlux PerkinElmer.
# NOTES (numbers refer to Sequence numbers above)
# 1. The cell-based screening methods employed in this study were like those previously published. Briefly, the corresponding myeloma cell lines were screened in 1,536-well plates with 500 cells, 5-uL per well for inhibition of cell viability (assessed by measuring ATP levels with CellTiterGlo).
# 2. NCATS MIPE 4.0 library of approved and investigational drugs were added using the Kalypsis pin tool. Wells treated with DMSO only for 100% viability and media only wells for 0% viability were used as controls.
# 3. The assay plates were covered and incubated for 48 hours in a 37C, 5% CO2 incubator with controlled humidity.
# 4. After 48 hours, CellTilter-GloTM luminescent substrate mix (Promega) reagent was added to the assay plate and plates we incubated for 5 min at room temperature.
# 5. Signal was measured as median relative luminescence units on a ViewLux (PerkinElmer) multiplate reader.
# [1] Heske CM, Davis MI, Baumgart JT, Wilson K, Gormally MV, Chen L, Zhang X, Ceribelli M, Duveau DY, Guha R, Ferrer M, Arnaldez FI, Ji J, Tran HL, Zhang Y, Mendoza A, Helman LJ, Thomas CJ. Matrix Screen Identifies Synergistic Combination of PARP Inhibitors and Nicotinamide Phosphoribosyltransferase (NAMPT) Inhibitors in Ewing Sarcoma. Clin Cancer Res. 2017 Dec 1;23(23):7301-7311. doi: 10.1158/1078-0432.CCR-17-1121. Epub 2017 Sep 12. PMID: 28899971; PMCID: PMC6636827.
# Potency is read from the fitted curve at half-maximal effect.
row,SMILES,Potency
1,Cn1c(=O)n(-c2ccc(C(C)(C)C#N)cc2)c2c3cc(-c4cnc5ccccc5c4)ccc3ncc21,0.0132 µM (active)
2,c1ccc2c(CCNc3ccc(Nc4ccncc4)cc3)c[nH]c2c1,13.2 µM (active)
3,O=C(O)CO.[NH2-].[NH2-].[Pt+2],inactive
4,c1nc2nc(Nc3ccc(N4CCOCC4)cc3)nc(NC3CCCCC3)c2[nH]1,20.9 µM (active)
5,Cc1ccc(C(N)=O)cc1Nc1nccc(-c2cn(C(C)C)c3cnccc23)n1,16.6 µM (active)
6,COC(=O)Nc1nc2ccc(C(=O)c3ccc(F)cc3)cc2[nH]1,0.833 µM (active)
7,CN1CCN(c2cc(C(=O)Nc3ccc4c(c3)-c3c(c(C(N)=O)nn3-c3ccc(F)cc3)CC4)c(Cl)cn2)CC1,23.5 µM (active)
8,C=CC(=O)Nc1cc2c(Nc3ccc(F)c(Cl)c3)ncnc2cc1C#CC(C)(C)N1CCN(C)CC1,0.332 µM (active)
9,CCN(CC)CCCCNc1ncc2cc(-c3cc(OC)cc(OC)c3)c(NC(=O)NC(C)(C)C)nc2n1,18.7 µM (active)
10,O=C(Nc1cn[nH]c1-c1nc2ccc(CN3CCOCC3)cc2[nH]1)NC1CC1,5.9 µM (active)
11,Cc1[nH]nc2ccc(-c3cncc(OC[C@@H](N)Cc4ccccc4)c3)cc12,4.18 µM (active)
12,CCOC(=O)C1=C(C)NC2=C(C(=O)CC(C)(C)C2)C1c1ccc(-c2ccccc2)cc1 (stereo not given),23.5 µM (active)
13,CC(C)(O)c1cc2nc(-c3cnc(N)nc3)nc(N3CCOCC3)c2s1,0.0833 µM (active)
14,COc1ccc2c(OCc3nnc4ccc(-c5ccccc5)nn34)ccnc2c1,inactive
15,CC(C)c1ccc(Cn2ccc3c4c(N)nc(NC5CC5)nc4ccc32)cc1,7.43 µM (active)
16,CC(=O)Nc1nc(C)c(-c2ccc(Cl)c(S(=O)(=O)NCCO)c2)s1,18.7 µM (active)
17,CNC(=O)c1nn(C)c2c1C(C)(C)Cc1cnc(Nc3ccc(N4CCN(C)CC4)cc3)nc1-2,1.66 µM (active)
18,CC[C@@]1(O)C(=O)OCc2c1cc1n(c2=O)Cc2cc3cc(O)ccc3nc2-1,0.526 µM (active)
19,NC(=O)Nc1cc(-c2cccc(F)c2)sc1C(=O)N[C@H]1CCCNC1,0.662 µM (active)
20,O=C(Nc1cc(C(F)(F)F)cc(C(F)(F)F)c1)c1cc(Cl)ccc1O,0.833 µM (active)

row,SMILES,Potency
1,CCS(=O)(=O)c1cccc(-c2cc(C(=O)NC3CCN(C)CC3)c(C)c3[nH]c4ncc(C)cc4c23)c1,5.9 µM (active)
2,CCCCN1CCC(CNC(=O)c2c3n(c4ccccc24)CCCO3)CC1,10.5 µM (active)
3,Cn1cncc1[C@@](N)(c1ccc(Cl)cc1)c1ccc2c(c1)c(-c1cccc(Cl)c1)cc(=O)n2C,14.8 µM (active)
4,OCc1ccc(-c2ccc(-c3ccc(CO)s3)o2)s1,23.5 µM (active)
5,Nc1cccc(-c2cc3c(Oc4cccc(O)c4)ncnc3[nH]2)c1,20.9 µM (active)
6,COc1cccc(-c2ccc(NC(=O)C3=C(C(=O)O)CCC3)c(F)c2)c1,20.9 µM (active)
7,CN(C)c1nc(Cc2ccc(NC(=O)c3ccc4ccccc4c3)cc2)nc(Cl)c1CC(=O)O,inactive
8,Nc1ccn([C@@H]2O[C@H](CO)[C@H](O)C2(F)F)c(=O)n1,0.0264 µM (active)
9,Nc1ccccc1NC(=O)c1ccc(CNC(=O)OCc2cccnc2)cc1,1.32 µM (active)
10,CC1COC2(CCN(c3nc(=O)c4cc(C(F)(F)F)cc([N+](=O)[O-])c4s3)CC2)O1 (stereo not given),inactive
11,Nc1ccccc1NC(=O)c1ccc(CNc2nccc(-c3cccnc3)n2)cc1,1.32 µM (active)
12,CCn1cc(-c2ccnc3[nH]c(-c4cccc(CN(C)C)c4)cc23)c(-c2ccc(NC(=O)N(C)C)cc2)n1,13.2 µM (active)
13,CC(C)c1nn(-c2c(Cl)cccc2Cl)c2nc(Cc3ccc(OCCO)cc3)[nH]c(=O)c12,0.0743 µM (active)
14,C[C@@]12O[C@@H](C[C@]1(O)CO)n1c3ccccc3c3c4c(c5c6ccccc6n2c5c31)CNC4=O,1.48 µM (active)
15,Cn1cc(-c2[nH]c3cc(NC(=O)[C@H](N)C4CCCCC4)cc4c3c2C=NNC4=O)cn1,1.05 µM (active)
16,COc1cc(=C2C=c3ccccc3=N2)[nH]c1=Cc1[nH]c(C)cc1C,1.66 µM (active)
17,CC(C)(C)OC(=O)Nc1ccc(-c2cc(C(=O)NCCCCCCC(=O)NO)no2)cc1,1.66 µM (active)
18,C[C@]12CC[C@H](O)CC1=CCC1C2CC[C@]2(C)C(n3cnc4ccccc43)=CCC12 (stereo not given in full),18.7 µM (active)
19,CC(C)(C)c1cc(NC(=O)Nc2ccc(-c3cn4c(n3)sc3cc(OCCN5CCOCC5)ccc34)cc2)no1,16.6 µM (active)
20,O=C(CCCCCCC(=O)Nc1ccc([C@H]2O[C@@H](CSc3nc(-c4ccccc4)c(-c4ccccc4)o3)C[C@@H](c3ccc(CO)cc3)O2)cc1)NO,11.8 µM (active)
